8 compounds from PubChem BioAssay can be followed below.

For orientation: viability means a read-out of living cells in per cent, often relative to untreated cells.

Test [1] can be described thus: P. berghei load reduction in hepatocytes – cell-based, HepG2, luciferase luminescence, HepG2 viability, primary screen (AID 624349; in the data active = parasite load remaining mostly below about 12%, no sharp cut-off; inactive = mostly above about 10%;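 note: 100% = mean of DMSO negative control wells on the same plate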). The note with it: P. berghei liver stage in HepG2, luciferase luminescence, concentration not given here; parasite load remaining: stronger effect = lower value; viability: measured here: HepG2 viability without parasites.
A short description of test [2]: EMT-state selective cytotoxicity in co-culture – imaging, PC-3E GFP, TEM4-18 mCherry, primary screen (AID 1345086).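 For all read-outs here: cells exposed to compound for 72 h before imaging.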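 For red/green cell ratio (normalised): normalised mesenchymal count divided by normalised epithelial count so high means epithelial killing.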 The note with it: PC-3E GFP / TEM4-18 mCherry co-culture, imaging cell counts, at 1 µM; for red/green cell ratio (normalised): actives lie on both sides, counts scaled to control wells, 1 = unselective.
The nature of test [3]: viability loss with induced miR-34 in A549 – imaging, A549 dox-inducible miR-34, nuclei and caspase counts, primary screen (AID 1347080;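 active = compounds whose cell count with miR-34 switched on is under 0.7 times the count with it off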). The note with it: A549 miR-34 inducible, Hoechst nuclei count, 48 h.
Test [4] is described as follows: MELAS cybrid and Rieske KO viability enhancers – cell-based, MELAS cybrids, Rieske KO mouse fibroblasts, CellTiter-Glo, primary screen (AID 1508586;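 active = mean z-score across replicates of 1.96 or higher in either the MELAS or the Rieske mutant cell line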;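 note: z relative to plate mean and SD of compound and empty wells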). The note with it: low glucose.
A short description of test [5]: galactose survival enhancers in mitochondrial complex I cybrids – cell-based, galactose medium, ATP luminescence, primary screen (AID 1645843;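 active = z-score of at least 1.8 in each of two replicates, scored against plate mean and spread of sample wells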;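 note: positive z means more ATP and so rescue of galactose-driven cybrid death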). The note with it: complex I mutant cybrid cells, 72 h, stronger effect = higher value.
The target in test [6] is NAD(+) hydrolase SARM1 (Homo sapiens) (UniProt Q6SZW1). As to the kind of experiment: blocking NAD cleavage by SARM1 SAM-TIR – cell lysate, NAD-Glo luminescence (AID 1508614;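 active = compound whose remaining NAD level is above about 45 nM, limit read from the data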;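 note: higher remaining NAD means stronger inhibition of SARM1 NADase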). Conditions: SAM-TIR HEK293T lysate NADase, at 1 µM, stronger effect = higher value.
Chain of NAD(+) hydrolase SARM1 (Homo sapiens) (Q6SZW1 whole entry, looked up, the tested form may be a part): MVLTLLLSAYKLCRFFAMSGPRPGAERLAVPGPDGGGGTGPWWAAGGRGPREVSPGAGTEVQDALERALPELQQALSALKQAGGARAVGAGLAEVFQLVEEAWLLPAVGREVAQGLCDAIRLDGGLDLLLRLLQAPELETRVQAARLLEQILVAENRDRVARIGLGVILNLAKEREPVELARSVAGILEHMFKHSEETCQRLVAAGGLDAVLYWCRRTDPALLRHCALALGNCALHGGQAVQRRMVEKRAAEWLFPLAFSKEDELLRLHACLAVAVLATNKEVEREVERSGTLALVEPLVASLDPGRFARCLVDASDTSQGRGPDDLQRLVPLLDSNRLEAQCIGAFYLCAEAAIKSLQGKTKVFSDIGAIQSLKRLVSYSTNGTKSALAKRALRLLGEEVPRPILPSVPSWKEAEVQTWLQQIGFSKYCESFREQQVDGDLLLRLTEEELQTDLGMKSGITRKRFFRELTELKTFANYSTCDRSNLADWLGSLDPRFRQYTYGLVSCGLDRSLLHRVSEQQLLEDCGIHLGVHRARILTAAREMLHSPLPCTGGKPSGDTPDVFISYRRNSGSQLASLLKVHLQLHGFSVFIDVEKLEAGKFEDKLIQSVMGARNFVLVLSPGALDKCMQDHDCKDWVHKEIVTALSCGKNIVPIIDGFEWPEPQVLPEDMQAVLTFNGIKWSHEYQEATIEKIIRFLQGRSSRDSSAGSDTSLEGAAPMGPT
In test [7] the target is Mitogen-activated protein kinase 7 (Homo sapiens) (UniProt Q13164). In words: Gal4-ERK5 driven luciferase induction – cell-based, HTS, primary screen (AID 1508626;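 active = luciferase signal above three times the same-plate solvent-only control wells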;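 note: luciferase driven by Gal4-ERK5 fusion binding five Gal4 sites before minimal TATA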). Conditions: HeLa Gal4-ERK5 transactivation, 18 h, at 5 µM, stronger effect = higher value.
Chain of Mitogen-activated protein kinase 7 (Homo sapiens) (Q13164 whole entry, looked up, the tested form may be a part): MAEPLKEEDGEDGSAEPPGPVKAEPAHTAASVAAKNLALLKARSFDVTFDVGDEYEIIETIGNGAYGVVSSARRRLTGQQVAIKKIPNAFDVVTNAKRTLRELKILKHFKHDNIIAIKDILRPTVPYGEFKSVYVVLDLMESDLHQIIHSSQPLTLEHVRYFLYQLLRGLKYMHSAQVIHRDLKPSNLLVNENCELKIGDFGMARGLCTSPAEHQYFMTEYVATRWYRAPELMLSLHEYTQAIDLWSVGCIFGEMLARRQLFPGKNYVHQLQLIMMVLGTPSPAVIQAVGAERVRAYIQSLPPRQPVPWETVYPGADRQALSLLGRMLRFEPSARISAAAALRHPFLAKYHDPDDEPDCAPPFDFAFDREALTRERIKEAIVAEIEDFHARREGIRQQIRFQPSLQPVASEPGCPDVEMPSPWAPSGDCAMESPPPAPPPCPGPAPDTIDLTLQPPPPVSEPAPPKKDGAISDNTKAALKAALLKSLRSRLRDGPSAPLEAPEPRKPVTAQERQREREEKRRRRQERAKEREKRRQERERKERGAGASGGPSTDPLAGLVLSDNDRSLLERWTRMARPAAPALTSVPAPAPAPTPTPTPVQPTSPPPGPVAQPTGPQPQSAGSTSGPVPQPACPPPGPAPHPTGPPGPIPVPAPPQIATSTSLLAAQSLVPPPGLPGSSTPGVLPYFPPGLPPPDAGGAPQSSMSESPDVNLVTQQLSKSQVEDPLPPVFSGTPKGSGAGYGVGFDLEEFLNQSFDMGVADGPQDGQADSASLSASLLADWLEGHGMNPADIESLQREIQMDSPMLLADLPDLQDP
A short description of test [8]: compounds altering viability of human ES cells (AID 493140; call rule not given here;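 note: cells exposed to compounds for four days before counting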). The note with it: human embryonic stem cell survival screen; stronger effect = higher value.
The mark [9] stands for this setting: measured here: epithelial PC-3E GFP cell survival.
[10] abbreviates: measured here: mesenchymal TEM4-18 mCherry cell survival.
Setting [11] is: stronger effect = lower value, cell number ratio, induced over uninduced.
The mark [12] stands for this setting: measured here: relative caspase fold change +Dox/-Dox.
[13] abbreviates: measured here: total cells with miR-34 induction, stronger effect = lower value.
[14] abbreviates: measured here: total cells without miR-34 induction.
Where [15] appears, read: MELAS cybrid survival, CellTiter-Glo 48 h, stronger effect = higher value.
Setting [16] is: Rieske KO mouse fibroblast survival, CellTiter-Glo 72 h.

Several values for one entry are separate records, joined by “and”; a condition that tells them apart may be missing. Identical values can stand only once. Activity calls are given as the source filed them.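 Rule for the calls, unless noted: active = compounds killing one labelled cell type while sparing the other, by normalised counts and ratio limits, not self-fluorescent; inactive = the rest.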

On to `CC1(O)CCOC(=O)C1` (stereo not given), for which, in test [1], the parasite load remaining was 86.9% (inactive). In test [1], the viability was found to be 107%. Further, the red/green cell ratio (normalised) in test [2] was 1.07 (inactive). In addition, the normalised cell number in test [2] (setting [9]) was determined as 0.95; in test [2] (setting [10]), 1.02. Further, the fold change was 0.969 (inactive) in test [3] (setting [11]) and 0.886 in test [3] (setting [12]). Also, the cell count in test [3] (setting [13]) was determined as 8270; in test [3] (setting [14]) it was 8540. Also, the figures for the z-score in test [4] (setting [15]) and in test [4] (setting [16]) were -0.827 (inactive) and -0.633, respectively.

With `CO[C@H](C(=O)[C@@H](O)[C@@H](C)O)[C@@H]1Cc2cc3cc(O[C@H]4C[C@@H](O[C@H]5C[C@@H](O)[C@H](O)[C@@H](C)O5)[C@@H](O)[C@@H](C)O4)c(C)c(O)c3c(O)c2C(=O)[C@H]1O[C@H]1C[C@@H](O[C@H]2C[C@@H](O[C@H]3C[C@](C)(O)[C@H](O)[C@@H](C)O3)[C@H](O)[C@@H](C)O2)[C@H](O)[C@@H](C)O1`, the parasite load remaining in test [1] was -0.08% (active). The viability in test [1] stood at 93%. The red/green cell ratio (normalised) in test [2] is 0.96 (inactive). The normalised cell number in test [2] (setting [9]) was 0.29; in test [2] (setting [10]), 0.28. The values for the fold change in test [3] (setting [11]) and in test [3] (setting [12]) were 0.97 (inactive) and 0.963, respectively. Moreover, the cell count in test [3] (setting [13]) was 2240; in test [3] (setting [14]) it was 2320. Besides, the results for the z-score in test [4] (setting [15]), in test [4] (setting [16]) and in test [5] were 7.83 (active), -1.51 and -1.89 (inactive), respectively.

For `O=C1C2CC3CC1CC(O)(C3)C2`, the red/green cell ratio (normalised) in test [2] was 0.85 (inactive). The normalised cell number in test [2] (setting [9]) came out at 1.16; in test [2] (setting [10]) it was 0.99. The fold change in test [3] (setting [11]) was 0.951 (inactive); in test [3] (setting [12]) it was 0.928. Moreover, the values for the cell count in test [3] (setting [13]) and in test [3] (setting [14]) were 9100 and 9570, respectively. Also, in test [6], the remaining NAD is 10 nM (inactive).

As to `CC1=C(/C=C/C(C)=C/C=C/C(C)=C/C=C/C=C(C)/C=C/C=C(C)/C=C/C2=C(C)C(=O)CCC2(C)C)C(C)(C)CCC1=O`, in test [1], the parasite load remaining was 32.7% (inactive). Further, the viability in test [1] turned out to be 102%. In addition, in test [2], the red/green cell ratio (normalised) is 1.05 (inactive). The normalised cell number in test [2] (setting [9]) came to 0.85; in test [2] (setting [10]), 0.9. Besides, the fold change in test [3] (setting [11]) is 0.905 (inactive); in test [3] (setting [12]) it was 1.09. The cell count stood at 10100 in test [3] (setting [13]) and 11200 in test [3] (setting [14]). The z-score in test [4] (setting [15]) is 0.499 (inactive); in test [4] (setting [16]) it was 1.32; in test [5], 0.415 (inactive). Moreover, the luciferase signal in test [7] was 100 AU (inactive).

On to `NC(N)=NCC1COC2(CCCCC2)O1` (stereo not given), for which the survival in test [8] is 5.58 (inactive). Further, the parasite load remaining in test [1] is 70.3% (inactive). The viability in test [1] was determined as 91.8%. Besides, the red/green cell ratio (normalised) in test [2] was 1.08 (inactive). Besides, the normalised cell number is 1.11 in test [2] (setting [9]) and 1.2 in test [2] (setting [10]). Further, the fold change in test [3] (setting [11]) was 0.907 (inactive); in test [3] (setting [12]), 1.21. The cell count in test [3] (setting [13]) worked out at 9550; in test [3] (setting [14]), 10500. The z-score in test [4] (setting [15]) was 0.764 (inactive); in test [4] (setting [16]), 0.202. For the same compound, in test [6], the remaining NAD is 10 nM (inactive).

Turning to `CC(O)(CC(=O)O)CC(=O)O`, the red/green cell ratio (normalised) in test [2] is 1.15 (inactive). Besides, the normalised cell number in test [2] (setting [9]) worked out at 0.86; in test [2] (setting [10]), 0.99. For the same compound, the values for the fold change in test [3] (setting [11]) and in test [3] (setting [12]) were 0.913 (inactive) and 1.16, respectively. Also, the cell count in test [3] (setting [13]) turned out to be 8220; in test [3] (setting [14]), 9000. Further, the remaining NAD in test [6] is 10 nM (inactive).

Turning to `O=C1/C(=C/c2cccs2)CCC/C1=C\c1cccs1`, in test [2], the red/green cell ratio (normalised) is 1 (inactive). Besides, the normalised cell number in test [2] (setting [9]) was found to be 0.96; in test [2] (setting [10]), 0.97. Moreover, the fold change in test [3] (setting [11]) was 0.964 (inactive); in test [3] (setting [12]), 1.06. Further, the cell count was found to be 7510 in test [3] (setting [13]) and 7800 in test [3] (setting [14]). Moreover, in test [6], the remaining NAD was 10 nM (inactive).

As to `Cc1c(O)c(=O)n(-c2ccccc2)n1C`, the survival in test [8] was 23.9 (inactive). For the same compound, the parasite load remaining in test [1] is 37.6% (inactive) and 51.4% (inactive). Moreover, in test [1], the viability is 95.8% and 94.4%. Besides, the red/green cell ratio (normalised) in test [2] was 0.78 (inactive). Also, the normalised cell number in test [2] (setting [9]) was found to be 1.09; in test [2] (setting [10]), 0.85. The fold change in test [3] (setting [11]) was 0.946 (inactive); in test [3] (setting [12]), 1.41. Moreover, the cell count came out at 8310 in test [3] (setting [13]) and 8790 in test [3] (setting [14]). Further, the z-score in test [4] (setting [15]) was 0.46 (inactive); in test [4] (setting [16]) it was -0.0513.
